Screening data deposited in PubChem BioAssay by National Center for Advancing Translational Sciences (NCATS).
An excerpt weighted towards active compounds, which were near 19% of everything screened.
RORg inh = qHTS for inhibitors of ROR gamma transcriptional activity; Potency, µM (titrated, usually from 53.6 µM), usual class: inhibitors; 310,000 tested, 5.4% active; Drosophila S2 Gal4-RORgamma UAS-luciferase reporter, 20 h; Nuclear receptor ROR-gamma (Mus musculus), P51450; also: nearly all actives have a fitted effect of over 60% in size
Target sequence (P51450 whole entry, looked up, the tested form may be a part): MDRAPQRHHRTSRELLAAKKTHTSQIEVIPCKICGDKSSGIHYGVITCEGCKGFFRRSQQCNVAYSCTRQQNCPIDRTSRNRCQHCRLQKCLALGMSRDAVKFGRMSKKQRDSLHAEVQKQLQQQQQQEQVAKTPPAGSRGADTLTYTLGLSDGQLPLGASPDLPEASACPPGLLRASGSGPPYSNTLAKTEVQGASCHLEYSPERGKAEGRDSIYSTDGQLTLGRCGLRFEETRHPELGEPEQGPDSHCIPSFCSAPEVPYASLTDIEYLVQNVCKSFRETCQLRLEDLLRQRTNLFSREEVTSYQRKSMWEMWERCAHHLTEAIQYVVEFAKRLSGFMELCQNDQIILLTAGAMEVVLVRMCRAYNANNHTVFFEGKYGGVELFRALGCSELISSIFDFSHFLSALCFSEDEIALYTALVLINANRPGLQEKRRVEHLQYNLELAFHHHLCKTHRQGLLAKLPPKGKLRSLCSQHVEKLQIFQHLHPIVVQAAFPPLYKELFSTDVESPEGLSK
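Luciferase reporter read in Schneider cells carrying Gal4-RORγ (mouse) and UAS-Photinus luciferase; cells given compound 1 h before 700 uM copper sulfate induction, then incubated 20 h at ambient temperature.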
TDP1 cell CPT = qHTS for Inhibitors of human tyrosyl-DNA phosphodiesterase 1 (TDP1): qHTS in cells in presence of CPT; Potency, µM (highest dose often 46.2 µM), hits mostly inhibitors; AID 686979, 2013; chicken DT40 Tdp1-/-;hTDP1 cells + 20 nM CPT, ATP luminescence, 48 h; 420,000 tested, 12% active; also: nearly all actives have a fitted effect of over 55% in size
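Chicken DT40 Tdp1-/- cells stably complemented with human TDP1 were seeded at 400 cells/well in medium containing 20 nM camptothecin, exposed to pin-transferred compounds, and grown at 37 °C for at least 48 hr. Viability was read as ATP luminescence.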
TDP1 inh = qHTS Assay for Inhibitors of Tyrosyl-DNA Phosphodiesterase (TDP1); recombinant TDP1, AlphaScreen DNA substrate cleavage; Potency, µM (series often up to 130 µM), usual class: inhibitors; 350,000 tested, 0.28% active; also: nearly all actives have a fitted effect of over 40% in size
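Enzyme-compound mixtures sat 15 min at room temperature, followed by a 5 min reaction with 15 nM final substrate and 10 min with AlphaScreen beads. Recombinant human Tdp1 was used at 1 nM final.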
TDP1 cell noCPT = qHTS for Inhibitors of human tyrosyl-DNA phosphodiesterase 1 (TDP1): qHTS in cells in absence of CPT; DT40 Tdp1-/- hTDP1 cells, no CPT, ATP luminescence, 48 h; 420,000 tested, 15% active; Potency, µM (titrated, usually from 46.2 µM), most hits filed as inhibitors; also: nearly all actives have a fitted effect of over 55% in size
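Stably hTDP1-transfected Tdp1-null chicken DT40 cells were treated with library compounds minus camptothecin and grown for at least 48 hr at 37 °C, after which cellular ATP was quantified by luminescence.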
VP16 counter = VP16 counterscreen qHTS for inhibitors of ROR gamma transcriptional activity; Drosophila S2 Gal4-VP16 UAS-luciferase, luminescence, 20 h; Potency, µM (top dose mostly 53.6 µM), hits mostly inhibitors; 310,000 tested, 3.5% active;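 also: Gal4-VP16 expression switched on by copper sulfate through the metallothionein promoter; nearly all actives have a fitted effect of over 50% in size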
Of the large screens only hits and unclear results are named; the others gave an inactive call. Calls follow the shape of the dose curve; as a rule, active = well fitted curve in the direction sought with a large enough effect; inconclusive = small, poorly fitted or top-dose-only effect, or another doubt; inactive = no such curve, though single readings can be large; an effect the other way counts as inactive or inconclusive.

COC(=O)[C@H](Cc1ccccc1)N(C)S(=O)(=O)c1cccc(S(=O)(=O)N(C)[C@@H](Cc2ccccc2)C(=O)OC)c1	TDP1 cell CPT 15µM, TDP1 cell noCPT inconclusive (no result: TDP1 inh)
CCc1ccccc1NC(=O)CSc1nc2[nH]c(=O)cc(O)c2s1	none
O=C(Cc1ccccc1)NNC(=O)c1ccc(NC(=O)c2ccccc2)cc1	TDP1 cell CPT inconclusive (no result: TDP1 inh)
CC(C)c1nc2sc3c(NCc4ccccc4)ncnc3c2c2c1COC(C)(C)C2	TDP1 cell CPT 9.2µM, TDP1 cell noCPT inconclusive
Cc1ccccc1CN1C(=O)CSCC1(C)C(=O)NCc1ccccc1 (stereo not given)	none (no result: RORg inh, TDP1 inh, VP16 counter)
Cc1ccc2oc(=O)n(Cc3ccccc3OC(C)C)c2c1	TDP1 cell CPT inconclusive, TDP1 cell noCPT 15µM, VP16 counter inconclusive
COc1cccc(CN2CC(C(=O)N3CCCC3)CCC2=O)c1 (stereo not given)	none
Cc1ccc(OCc2nc3ccccc3n2CCOc2ccc(Cl)cc2)cc1	TDP1 cell CPT inconclusive, TDP1 cell noCPT 18.4µM (no result: RORg inh, VP16 counter)
Cc1onc(-c2c(F)cccc2Cl)c1C(=O)Nc1sc2c(c1C#N)CCC(C(C)(C)C)C2 (stereo not given)	RORg inh inconclusive, TDP1 cell CPT inconclusive, TDP1 cell noCPT 16µM
COCCNC(=O)C1CCC(=O)N(c2ccc(OC)cc2)C1c1ccc(OC)c(OC)c1 (stereo not given)	none
Cc1cccc(NC(=O)CCN2CCN(C)CC2)c1	none (no result: TDP1 inh)
CCOc1ccc(-c2nnc3ccc(SCC(=O)Nc4nc5ccc(C)cc5s4)nn23)cc1	TDP1 cell CPT inconclusive, TDP1 cell noCPT 25.9µM
C[C@H](NC(=O)c1ccc(Cl)cc1)C(=O)OCn1nnc2ccccc2c1=O	TDP1 cell CPT inconclusive (no result: RORg inh, VP16 counter)
CCN(CC)CCn1c(=N)n(CCO)c2ccccc21	none
CC(=O)c1ccc(OCC(=O)N(CCC2=CCCCC2)c2c(N)n(Cc3ccccc3)c(=O)[nH]c2=O)cc1	TDP1 cell CPT 23µM, TDP1 cell noCPT inconclusive (no result: RORg inh, TDP1 inh, VP16 counter)
Cc1ccccc1-n1c(=O)cc(N2CC(C)OC(C)C2)[nH]c1=O (stereo not given)	none
Cc1ccc(Cl)cc1NC(=O)C1CCCN1S(=O)(=O)c1ccc(-c2ccc(=O)[nH]n2)s1 (stereo not given)	TDP1 cell noCPT 14.6µM, VP16 counter inconclusive
Cc1cc2c(NC3CCCCC3)ncnc2s1	RORg inh inconclusive, TDP1 cell CPT inconclusive, TDP1 cell noCPT 13µM, VP16 counter 12.6µM (no result: TDP1 inh)
COc1ccccc1C(=O)NNC(=O)CCC(=O)NCc1ccccc1	none
Cc1nn(C(=O)c2ccco2)c(C)c1Sc1ccc([N+](=O)[O-])cc1	TDP1 cell CPT inconclusive, TDP1 cell noCPT inconclusive
Cc1cc(C)c2c(n1)SCC(=O)N2CC(=O)Nc1cccc(C)c1C	TDP1 cell CPT inconclusive (no result: RORg inh, VP16 counter)
CC(CCl)n1c(=O)c2ccccc2n1S(C)(=O)=O (stereo not given)	none (no result: RORg inh, TDP1 inh, VP16 counter)
COc1cc(OC)nc(Oc2ccc(N)c(C)c2)n1	none (no result: TDP1 inh)
C/C(Cl)=C\COc1cc(C)nc2c(Br)cccc12	TDP1 cell noCPT 29µM
CC(C)Nc1nc(Nc2ccc(C#N)cc2)c2sccc2n1	TDP1 cell CPT 15µM, TDP1 cell noCPT 26µM (no result: RORg inh, TDP1 inh, VP16 counter)
O=C(NNC1=NS(=O)(=O)c2ccccc21)c1ccccc1	RORg inh 13µM, VP16 counter inconclusive
COc1cccc(/C=C/C(=O)OCC(=O)Nc2ccc3c(c2)OCCO3)c1	none (no result: RORg inh, TDP1 inh, VP16 counter)
